# In PubChem BioAssay (Tox21):
# Records with an inconclusive call do not appear. Entries that show only a call come without a potency. Unmarked numbers belong to inactive results. The source made the active and inactive calls. Calls come from the whole dose curve; as a rule, active = well fitted inhibition curve with a large enough effect in the repeat runs; inconclusive = weak or mixed curves; inactive = flat fitted curve, though single readings scatter.
# Target: Luciferin 4-monooxygenase (Photinus pyralis) (UniProt P08659)
# Assay: qHTS assay to identify small molecule inhibitors of firefly luciferase (AID 1224835); note: nearly all actives have a fitted effect of over 25% in size
# Details: purified P. pyralis luciferase, luminescence inhibition; series mostly up to 115 µM
# Excerpt: U.S. Tox21 Program National Center for Advancing Translational Sciences [NCATS] NIH Chemical Genomics Center [NCGC] U.S. Environmental Protection Agency [EPA] National Institutes of Environmental Health Sciences [NIEHS] National Toxicology Program [NTP] U.S. Food and Drug Administration [FDA] Tox21 Assay Overview: Firefly (Photinus pyralis) luciferase is one of the most commonly used transcriptional reporters. Firefly luciferase reporter-gene assays are generally considered one of the most sensitive assay types (Wood, 1995; Wood, 1998). However, it was initially observed, in 1991, by Thompson et al., that compounds that resemble the substrates of firefly luciferase (FLuc) can act as competitive inhibitors of the enzyme, and that these compounds, upon interaction with luciferase in the cell, can actually stabilize the protein and increase its half-life. Previous profiling work by other groups to determine the prevalence of compounds that affect FLuc enzymatic activity (PubChem AID 411) identified that ~3% of the MLSMR library (then at ~72K) inhibited FLuc. […] Thus the Tox21 10K library is profiled for activity against FLuc using a biochemical assay of purified FLuc and KM concentrations of FLuc substrates (D-luciferin and ATP).
# These assay plates were then treated with 23nL of compound or DMSO using a Kalypsys pin tool, which allows for delivery of a 6-point interplate titration of each compound to the assay plate (quantitative HTS.) 1 uL of firefly luciferase mix (containing 50 mM Tris acetate, pH 7.6, 0.04 uM P. pyralis luciferase, 0.01% Tween, 0.05% BSA and dH2O) was then delivered by FRD to each well. Luciferase activity was then measured using a ViewLux CCD imager.
# Chain of Luciferin 4-monooxygenase (Photinus pyralis) (P08659 whole entry, looked up): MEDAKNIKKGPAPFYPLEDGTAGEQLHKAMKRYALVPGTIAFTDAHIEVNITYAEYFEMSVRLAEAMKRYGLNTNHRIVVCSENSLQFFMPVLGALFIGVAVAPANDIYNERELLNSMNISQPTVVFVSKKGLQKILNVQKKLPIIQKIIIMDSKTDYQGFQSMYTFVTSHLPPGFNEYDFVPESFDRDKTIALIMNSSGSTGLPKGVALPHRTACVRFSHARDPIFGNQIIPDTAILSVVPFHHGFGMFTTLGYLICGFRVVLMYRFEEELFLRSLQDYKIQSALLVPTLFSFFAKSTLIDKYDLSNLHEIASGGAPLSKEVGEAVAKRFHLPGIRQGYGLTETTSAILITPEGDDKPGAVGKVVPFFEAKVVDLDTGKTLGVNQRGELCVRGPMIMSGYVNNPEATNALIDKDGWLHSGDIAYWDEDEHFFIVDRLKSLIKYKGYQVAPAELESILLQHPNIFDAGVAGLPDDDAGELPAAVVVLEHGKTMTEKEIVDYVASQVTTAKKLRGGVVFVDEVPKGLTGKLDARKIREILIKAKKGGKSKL
Compound,Potency,"activity change, negative = inhibition"
OCCOc1ccc(OCCO)cc1,inactive,–
Cc1ccc(C#N)cc1,inactive,–
CCCCCCCCCCCC,inactive,–
CN1CCCC1,inactive,–
CO[Si](CCCOCC1CO1)(OC)OC (stereo not given),inactive,–
CC(=O)N(CC(O)CO)c1c(I)c(C(=O)NCCO)c(I)c(C(=O)NCC(O)CO)c1I (stereo not given),inactive,–
CC(=O)Nc1c(I)cc(I)c(C(=O)O)c1I,inactive,–
CC1=CC(C)C(C=O)CC1 (stereo not given),inactive,–
C=CCOCC(CC)(CO)COCC=C,inactive,–
O=Cc1cccc([N+](=O)[O-])c1,inactive,–
COC(=O)CCSCCC(=O)OC,inactive,–
C[N+](C)(C)CCCCCC[N+](C)(C)C,inactive,–
CC/C=C\CCOC(C)=O,inactive,–
CCC(C)C1CCCCC1=O (stereo not given),inactive,–
COC(=O)c1ccc(C)cc1C1=NC(C)(C(C)C)C(=O)N1 (stereo not given),inactive,–
CC/C=C\CC/C=C/CO,inactive,–
Cc1cnc(NS(=O)(=O)c2ccc(N)cc2)nc1,inactive,–
CCN1CCC[C@H]1CNC(=O)c1c(O)c(Cl)cc(Cl)c1OC,inactive,–
CCCN(CCC)CCc1cccc2c1CC(=O)N2,inactive,–
NS(=O)(=O)c1ccccc1Cl,inactive,–

Compound,Potency,"activity change, negative = inhibition"
O=C(c1ccccc1)C1CCCCC1,inactive,–
Cc1[nH]c(=O)c(C#N)cc1-c1ccc2nccn2c1,inactive,–
NS(=O)(=O)c1ccc(C(=O)O)cc1,inactive,–
Cc1c(O)cccc1O,inactive,–
C/C=C(\C)C#N,inactive,–
Nc1ccc(S(=O)(=O)Nc2ccnn2-c2ccccc2)cc1,–,8.37% [at 23.6 µM]
CC(C)(C)c1nnc(NS(=O)(=O)c2ccccc2)s1,inactive,–
O=C[C@H](O)[C@@H](O)[C@H](O)[C@H](O)CO,inactive,–
CCOC(=O)c1c(C)n(C)c2ccc(O)cc12,inactive,–
C[C@H]1C[C@@H](O)CC(C)(C)C1,inactive,–
CCCCCSCCCCC,inactive,–
C=C1CC[C@H]2C[C@@H]1C2(C)C,inactive,–
COc1ccc2c(c1)CCCC2=O,inactive,–
CCCCCCCCS(=O)(=O)Cl,inactive,–
Cc1cccn2c(=O)c(-c3nnn[nH]3)cnc12,–,1.24% [at 23.6 µM]
N[C@H]1CN(c2c(F)cc3c(=O)c(C(=O)O)cn(C4C[C@H]4F)c3c2Cl)CC12CC2 (stereo not given in full),inactive,–
O=C(O)CCCl,inactive,–
Nc1nc2c(ncn2COC(CO)CO)c(=O)[nH]1,inactive,–
CC(C)(C)NCCNC(C)(C)C,inactive,–
CCOC(C)(C)C,inactive,–
